# In PubChem BioAssay AID1461 (National Center for Advancing Translational Sciences (NCATS), 2008):
# In all, about 220,000 compounds went through this assay and about 2,300 (1%) were called active. Not shown: some 6% with an inconclusive outcome. The call rests on the fitted dose curve; in most records, active means well fitted inhibition curve with a large enough effect; inconclusive means small, poorly fitted or top-dose-only effect, or effect the other way; inactive means no such curve, though single readings can be large or run the other way. The list comes from a sample in which actives are over-represented; it also holds similar structures and randomly drawn compounds. A call without a number means that no potency is given here.
# Biological target: Neuropeptide S receptor (Homo sapiens) (UniProt Q6W5P4)
# Sequence (Q6W5P4 whole entry, looked up): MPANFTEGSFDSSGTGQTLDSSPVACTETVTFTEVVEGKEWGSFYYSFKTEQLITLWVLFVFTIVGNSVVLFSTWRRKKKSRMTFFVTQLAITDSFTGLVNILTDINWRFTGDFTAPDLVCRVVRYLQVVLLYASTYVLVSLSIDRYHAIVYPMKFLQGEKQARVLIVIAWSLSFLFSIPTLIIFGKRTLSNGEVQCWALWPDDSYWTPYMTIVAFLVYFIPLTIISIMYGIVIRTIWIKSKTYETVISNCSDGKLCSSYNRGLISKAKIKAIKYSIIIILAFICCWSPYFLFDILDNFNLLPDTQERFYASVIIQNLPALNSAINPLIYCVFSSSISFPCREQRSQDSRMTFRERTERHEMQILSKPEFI
# Assay: qHTS Assay for Antagonists of the Neuropeptide S Receptor: cAMP Signal Transduction; further: nearly all actives have a fitted effect of over 50% in size
# Conditions: CHO-NPSR cells, cAMP TR-FRET, antagonist mode; series mostly up to 38.3 µM
# Text: NIH Chemical Genomics Center [NCGC] NIH Molecular Libraries Probe Production centers Network [MLPCN] MLPCN Grant: X01-DA026210-01 Assay Submitter (PI): Heilig, Markus Alexander NCGC Assay Overview: Neuropeptide S receptor (NPSR), previously known as GPR154, is a recently de-orphanized G protein coupled receptor. Its endogenous ligand is the 20 amino acids peptide Neuropeptide S (NPS). […] NPS and its receptor are found in various tissues. Specifically they are highly expressed in brain areas that have been implicated in modulation of arousal, stress and anxiety. Central administration of NPS in mice produces an unusual profile of activity by inducing wakefulness and arousal, while at the same time suppressing anxiety. Therefore, NPSR may represent a novel drug target for the treatment of sleep and anxiety disorders. To identify NPSR antagonists, we developed a cell-based cAMP assay. NPS can stimulate the production of cAMP in Chinese hamster ovary cells stably expressing NPS receptor. This change in intracellular cAMP level can be detected by a homogeneous LANCE cAMP assay based on the TR-FRET (time resolved fluorescence resonance energy transfer) between a europium-labeled cAMP tracer complex and a cAMP-specific antibody labeled with Alexa Fluor 647. The europium-labeled cAMP tracer complex is formed by the tight interaction between Biotin-cAMP (b-cAMP) and streptavidin labeled with Europium-W8044 chelate (Eu-SA). Light pulse at 320 nm excites the europium of the cAMP tracer and the energy emitted is transferred to the Alexa molecule bound to the cAMP antibody, generating a TR-FRET signal at 665 nm. Residual energy from the europium will produce a light at 620 nm. The native unlabeled cAMP from cell lysates competes with the europium-cAMP tracer for antibody binding and reversely reduces the emission signal of Alexa by interrupting FRET between the two labeled molecules. Both emission signals from the FRET donor (620 nm) and the acceptor (665 nm) can be detected by a plate reader in the TRF mode. Expression of result in fluorescence ratio (665 nm/620 nm) helps to normalize differences due to cell density and reagent dispensing. This assay was successfully optimized to a 1536-well plate format.
# NCGC Assay Protocol Summary: A Chinese hamster ovary (CHO) cell line stably expressing the NPS receptor (CHO-NPSR) was obtained from Dr. Heilig lab at NIAAA and maintained in F-12 Kaighn's media (Invitrogen, Carlsbad, CA, 21127) supplemented with 10 % FBS, 100 units/ml penicillin, 100 ug/ml streptomycin and 250 ug/ml geneticin at 37C, 5% CO2 in a humidified atmosphere. Before the assay, aliquots of cells were frozen and stored at -135C. The assay was performed in 1536-well format. Data are reported for both the ratio of the two emission wavelengths, and also for the component 'donor' channel, Em2=620. Data were normalized to the controls for basal activity (DMSO only) and 100% inhibition (No NPS control). IC50 values were determined from concentration-response data modeled with the standard Hill equation. NPS 1536-well assay protocol: (1) Fresh or frozen CHO-NPSR cells were suspended in F-12 Kaighn's media supplemented with 10 % FBS, 100 units/ml penicillin and 100 ug/ml streptomycin. Cells were plated at 4 ul/well (1200 cells) to white, tissue culture treated 1536-well plates, and then cultured at 37C, 5 % CO2 for 16 to 30 hours. (2) Add 23 nl/well of compound in DMSO solution. The final titration for each compound was between 0.6 nM and 46 uM. (3) Add 1 ul of stimulation reagent (1X HBSS buffer, 5 mM HEPES, 0.1% BSA, 500 uM RO-201724 (Sigma-Aldrich, B8279), 1.5% Alexa 647-labeled anti-cAMP antibody (from Perkin Elmer), 100 nM NPS) (4) Incubation at 37C, 5 % CO2 for 60 min. (5) Add 1 ul/well detection reagent. Detection reagent was prepared by adding biotin labeled cAMP (4%), streptavidin labeled with Europium-W8044 chelate (1.33%) and TritonX-100 (1%) to detection buffer. […]
# Potency means the concentration at half of the fitted maximal effect.
row,SMILES,Potency
1,CC(C)Cn1c(N)c(C(=O)NCc2cccs2)c2nc3ccccc3nc21,12.6 µM (active)
2,S=c1[nH]c2ccccc2c2ccccc12,inactive
3,COc1ccc(C(=O)N/N=C2\CCS(=O)(=O)c3ccc(F)cc32)cc1OC,inactive
4,Cc1ccccc1NC(=O)c1ccccc1,inactive
5,N/C(=N\OC(=O)CCn1cccc(C(F)(F)F)c1=O)c1ccc(OC(F)(F)F)cc1,inactive
6,Cn1c(C(=O)O)ccc1S(=O)(=O)N(Cc1ccccc1)Cc1ccccc1,inactive
7,Cc1ccc(SC(CC(=O)c2ccc(C(C)(C)C)cc2)C(=O)O)cc1 (stereo unspecified),10 µM (active)
8,Cc1cc(C)cc(NC(=O)NC2CCN(CC(=O)Nc3cccc(Cl)c3C)CC2)c1,inactive
9,COc1ccccc1N(C)S(=O)(=O)c1ccc(C(=O)NC2CCCCCC2)cc1,inactive
10,CC1(C)Cc2nc3sc4c(SCC(=O)NC(c5ccccc5)c5ccccc5)ncnc4c3cc2CO1,1.26 µM (active)
11,CC[C@@H](C)[C@@H](C(=O)N1CCN(C(=O)OC(C)(C)C)CC1)n1cc(CCC(=O)O)nn1,inactive
12,Cc1nc2nc(SCC(=O)c3ccccc3)[nH]c2cc1Br,inactive
13,CC1=CC2=NC(=O)/C(=C/c3coc4ccccc4c3=O)C(=N)N2O1,inactive
14,Nc1ccccc1Sc1cc(Cl)nnc1Cl,inactive
15,O=C(/C=C/c1ccccc1[N+](=O)[O-])NCC1CCCO1 (stereo unspecified),inactive
16,Cc1nc(=O)c(-c2ccccc2)c(C)n1-c1ccc(Br)cc1,inactive
17,CC(=O)c1cc(NC(=O)c2ccccc2)c(=O)oc1/C=C/N(C)C,10 µM (active)
18,O=C(Nc1ccc(S(=O)(=O)Nc2nccs2)cc1)c1cccc(S(=O)(=O)N2CCOCC2)c1,inactive
19,O=[N+]([O-])c1c(NCCO)cc(Sc2nc3ccccc3s2)c2nonc12,10 µM (active)
20,CC(OC(=O)c1ccc(NS(=O)(=O)c2ccc3[nH]c(=O)[nH]c3c2)cc1)C(=O)Nc1cccc(Cl)c1Cl (stereo unspecified),inactive
21,COc1cccc(OC)c1CN(C)C(=O)c1cnccc1C(F)(F)F,inactive
22,CSCC[C@H](NC(=O)CCCn1nnc2ccccc2c1=O)C(=O)O,inactive
23,CCOC(=O)c1cc(NC(=O)c2ccc(Cl)cc2)c(=O)oc1-c1ccccc1,inactive
24,Cc1cc(C)c(C)c(S(=O)(=O)N[C@@H](C)C(=O)OC(C)C(=O)NC(N)=O)c1C (stereo partly specified),inactive
25,COc1ccc(C2/C=C\CN(S(=O)(=O)c3cccs3)CC(=O)N2Cc2ccc(F)cc2)cc1 (stereo unspecified),inactive
26,CC(C)CCn1c(CN(C)Cc2ccccc2)nc2c1c(=O)n(C)c(=O)n2C,inactive

row,SMILES,Potency
1,Cc1ccccc1Nc1scc(-c2ccc(Br)cc2)[n+]1-c1ccccc1C,10 µM (active)
2,Cc1cc(C)c2[nH]c(=O)c(C(c3nnnn3Cc3ccc4c(c3)OCO4)N3CCCC3)cc2c1 (stereo unspecified),inactive
3,COC(=O)c1ccc(COc2ccc(/C=N/NC(=O)C(=O)Nc3ccc(OC)cc3)cc2OC)o1,inactive
4,Cc1cc(-c2n[nH]c(=S)n2/N=C/c2ccco2)n[nH]1,inactive
5,NC(=O)NC(=O)CSc1nc2cc([N+](=O)[O-])ccc2n1-c1cccc(C(F)(F)F)c1,inactive
6,CCOC(=O)c1ccc(NC(=O)c2nc[nH]c2C(=O)N[C@@H](CCCCNC(=O)OC(C)(C)C)C(=O)OC(C)(C)C)cc1,inactive
7,CC(C)(C)c1ccc(CCC2OCC(CN3CCOCC3)O2)cc1 (stereo unspecified),inactive
8,O=C1CCC(=O)N(O)CCCCCNC(=O)CCC(=O)N(O)CCCCCNC(=O)CCC(=O)N(O)CCCCCN1,inactive
9,CCOC(=O)c1cc2c(=O)n3ccccc3nc2n(CC(C)C)c1=NC(=O)c1c(-c2c(F)cccc2Cl)noc1C,3.98 µM (active)
10,CCN(CC)CCC(c1cc(OC)c(OC)c(OC)c1)c1c(OC)cc(OC)c2c(-c3ccccc3)cc(=O)oc12 (stereo unspecified),inactive
11,COc1ccc(CN2C(=O)C(C)S/C2=N/N=C/c2ccco2)cc1 (stereo unspecified),inactive
12,Cc1ccccc1CSc1nnc(CCCCCNC(=O)OC(C)(C)C)o1,inactive
13,COc1ccc(N2C(=O)c3ccccc3NC2c2ccc(OC)c(CN3CCOCC3)c2)cc1 (stereo unspecified),inactive
14,CCOc1ccc(/C(O)=C2\C(=O)C(=O)N(c3ccc(OC)cc3)C2c2ccccc2[N+](=O)[O-])cc1 (stereo unspecified),inactive
15,CC(=O)NC(=S)Nc1ccc(NC(=S)NC(=O)c2ccc([N+](=O)[O-])cc2)cc1,inactive
16,C=CCCN(Cc1ccccc1)S(=O)(=O)c1ccccc1Br,inactive
17,O=C(Nc1ccccc1)Nc1nnc(COc2ccccc2F)s1,inactive
18,C/C(CC(=O)NC(C)c1ccccc1)=N\NC(N)=S (stereo unspecified),inactive
19,CCOC(=O)CN(Cc1ccc(OC)c(OC)c1)S(=O)(=O)c1ccc(OC)cc1,inactive
20,O=C(O)CC12CC3CC(C1)CC(n1ncc(NCc4ccc(F)cc4)c(Cl)c1=O)(C3)C2,inactive
21,CN(c1ccccc1)S(=O)(=O)c1ccc(Cl)c(C(=O)OCC(=O)NCc2ccco2)c1,inactive
22,Cn1cnc(S(=O)(=O)Nc2ccc3c(c2)OCCO3)c1,inactive
23,CCOC(=O)c1c(C)[nH]c2c1-c1ccccc1C(=O)C2=O,inactive
24,COc1ccc(C(CCN(Cc2ccc(OC)c(OC)c2)C(=O)CCl)c2ccccc2)cc1 (stereo unspecified),5.01 µM (active)
25,O=C(Cc1nc2ccccc2[nH]c1=O)c1ccc(Cl)cc1,inactive
